Only a selection was taken, and hits are over-represented in it overall.
Shiga inhibitor – blocks Shiga toxin action in Vero cells | Vero cells, Shiga toxin protein synthesis inhibition reporter | 290,000 compounds, 9.2% hits | inhibition, % at 38.7 µM; in the data active = inhibition mostly above about 28%, no sharp cut-off; inactive = mostly below about 43%; also: 0% is about no effect
TbPYK inhibitor – blocks Trypanosoma brucei pyruvate kinase. TbPYK enzyme, Kinase-Glo Plus ATP luminescence, 45 min. Potency, µM (doses to about 76.8 µM), for the others: at the top dose activity, negative = inhibition, hits mostly inhibitors. 410,000 compounds, 0.12% hits. AID 624173; also: potency is read from the fitted curve at half-maximal effect; % is scaled to controls: 0 for no effect and ±100 for the full control effect; nearly all actives have a fitted effect of over 50% in size
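TbPYK + substrate in 50 mM TEA pH 7.2, 100 mM KCl, 10 mM MgCl2, 0.05% BSA, 0.01% Tween-20; cpd pinned; ADP 130 uM final; 45 min RT; Kinase-Glo Plus 10 min; luminescence endpoint.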
LmPK inhibitor – blocks Leishmania mexicana pyruvate kinase activity | 290,000 compounds, 0.37% hits | Potency, µM (series often up to 57.5 µM), for inactives: top-dose activity change, negative = inhibition, hits mostly inhibitors | Q27686 | AID 1721 | purified LmPK, Kinase-Glo ATP luminescence, 1 h; also: potency is read from the fitted curve at half-maximal effect; % is scaled to controls: 0 for no effect and ±100 for the full control effect
Target sequence (Q27686 whole entry, looked up): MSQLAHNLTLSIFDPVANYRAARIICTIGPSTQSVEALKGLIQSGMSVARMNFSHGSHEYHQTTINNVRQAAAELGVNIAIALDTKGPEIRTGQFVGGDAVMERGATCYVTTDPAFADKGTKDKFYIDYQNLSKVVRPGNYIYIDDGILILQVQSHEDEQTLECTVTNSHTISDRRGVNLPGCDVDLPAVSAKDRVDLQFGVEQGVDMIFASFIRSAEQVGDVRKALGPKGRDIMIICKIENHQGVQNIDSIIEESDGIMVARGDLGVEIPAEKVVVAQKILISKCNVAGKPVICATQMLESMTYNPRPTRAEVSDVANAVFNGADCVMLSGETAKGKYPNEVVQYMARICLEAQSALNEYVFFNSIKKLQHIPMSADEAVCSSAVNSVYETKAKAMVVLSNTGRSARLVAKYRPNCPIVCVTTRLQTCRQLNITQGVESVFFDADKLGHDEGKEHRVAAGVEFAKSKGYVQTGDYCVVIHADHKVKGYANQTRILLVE
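Kinase-Glo luminescence read after 1 h RT reaction of 0.1 nM LmPK with 0.5 mM PEP and 0.1 mM ADP. Activity scaled between uninhibited and enzyme-free controls.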
RE007 growth inh – less growth of the S. pombe RE007 Vpr strain | S. pombe RE007 Vpr strain, BacTiter-Glo ATP luminescence, 24 h | 360,000 compounds, 0.21% hits | Potency, µM (series often up to 92.2 µM), for inactives: top-dose activity change, negative = less growth, most hits filed as inhibitors; active = well fitted falling curve with a large enough effect; inconclusive = small, poorly fitted or top-dose-only effect; inactive = no such curve, though single readings can be large or run the other way; also: potency is read from the fitted curve at half-maximal effect; % is scaled to controls: 0 for no effect and ±100 for the full control effect; nearly all actives have a fitted effect of over 50% in size
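Fission yeast RE007 carrying one integrated HIV-1 vpr copy, seeded at OD 0.01 in PMG+AL medium with 23 nL pinned compound. Grown 24 h at 30 degrees; viability read by BacTiter-Glo luminescence after 5 min.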
FBPA Giardia inh – Giardia lamblia aldolase inhibition; purified Giardia FBPA; 290,000 compounds, 0.71% hits; A8B2U2; Potency, µM (titrated, usually from 59.6 µM), for inactives: at the top dose activity, negative = inhibition, hits mostly inhibitors; also: potency is read from the fitted curve at half-maximal effect; % is scaled to controls: 0 for no effect and ±100 for the full control effect; nearly all actives have a fitted effect of over 55% in size
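Giardia FBPA (40 nM reagent) was preincubated 10 min at RT with compound (up to 57.5 uM final), then substrate plus GAPDH/TPI/NAD/arsenate coupling system with diaphorase/resazurin was added; resorufin fluorescence (525/598 nm) was read after 20 min.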
Cycloheximide cs – affects cycloheximide protein synthesis inhibition readout, counter-screen; cell reporter, cycloheximide protein synthesis inhibition counterscreen; max response, %; 300,000 compounds, 12% hits; in the data active = max response mostly above about 13%, no sharp cut-off; inactive = mostly below about 14%; also: read at 38.3 µM for the half of the compounds with a filed dose; 0% is about no effect
Active calls of the source: *. Unless noted, calls follow the shape of the dose curve; as a rule, active = well fitted curve in the direction sought with a large enough effect; inconclusive = small, poorly fitted or top-dose-only effect, or another doubt; inactive = no such curve, though single readings can be large; an effect the other way counts as inactive or inconclusive.

Results for CCOc1ccc(N2C(=O)/C(=C/c3cc(OC)c(OC)c(OC)c3)N(CC(=O)OC)C2=S)cc1 ?
Shiga inhibitor: -7; TbPYK inhibitor: 3%; LmPK inhibitor: 1%; RE007 growth inh: 0%; Cycloheximide cs: -3

Results for COc1ccc(OC)c(NC(=O)c2ccc3nc(C(C)C)oc3c2)c1 ?
TbPYK inhibitor: -4%

Results for COC(=O)N/N=C\c1c(C)[nH]n(-c2ccccc2)c1=O ?
Shiga inhibitor: 18; TbPYK inhibitor: 2%; LmPK inhibitor: -1%; RE007 growth inh: 3%; FBPA Giardia inh: inconclusive; Cycloheximide cs: 7

What do the screens show for `COc1ccc(OCCOC(=O)c2cccs2)cc1`?
Shiga inhibitor: 77*; TbPYK inhibitor: 5%; LmPK inhibitor: -10%; RE007 growth inh: inconclusive; FBPA Giardia inh: -6%; Cycloheximide cs: 33*

Results for CCc1ccccc1NC(=O)C1COc2ccccc2C1 (stereo unspecified) ?
TbPYK inhibitor: -1%

What do the screens show for `CCOC(=O)N1CCN(C/C(Cl)=C/c2ccccc2)CC1`?
Shiga inhibitor: 20*; TbPYK inhibitor: 0%; LmPK inhibitor: -3%; RE007 growth inh: 24%; FBPA Giardia inh: inconclusive; Cycloheximide cs: 14*

What do the screens show for `Cc1ccc(-n2ncc3c(=O)n(Cc4ccccc4C)cnc32)cc1C`?
TbPYK inhibitor: 4%

Results for O=C1NCCN/C1=C\C(=O)c1ccc(Cl)cc1 ?
Shiga inhibitor: 67*; TbPYK inhibitor: -6%; LmPK inhibitor: -8%; RE007 growth inh: 6%; FBPA Giardia inh: 1%; Cycloheximide cs: 55*

Results for Cc1ccc(NCc2nnc3n2CCCCC3)cc1Cl ?
TbPYK inhibitor: 2%

What do the screens show for `Cc1cc(C)c2c(N)c(C(=O)Nc3ccccc3Cl)sc2n1`?
TbPYK inhibitor: -8%; RE007 growth inh: 1%

Results for Cn1c(=O)[nH]c(=O)c2c1nc(N1CCNCC1)n2CCOc1ccccc1 ?
TbPYK inhibitor: 4%; RE007 growth inh: 12%

Results for O=C(CSCc1ccccc1)Nc1nccs1 ?
Shiga inhibitor: 21; TbPYK inhibitor: -1%; LmPK inhibitor: 6%; RE007 growth inh: 0%; FBPA Giardia inh: 0%; Cycloheximide cs: 18*

Results for CCC(O)c1nc2ccccc2n1CCOc1cc(C)cc(C)c1 (stereo unspecified) ?
TbPYK inhibitor: 6%

What do the screens show for `Fc1ccc2nc(N3CCCC3)sc2c1`?
Shiga inhibitor: 85*; TbPYK inhibitor: -10%; LmPK inhibitor: -30%; RE007 growth inh: -25%; FBPA Giardia inh: -1%; Cycloheximide cs: 44*

What do the screens show for `CCC(=O)Nc1cc2nn(-c3ccccc3)nc2cc1Cl`?
Shiga inhibitor: 80*; TbPYK inhibitor: -9%; LmPK inhibitor: -1%; RE007 growth inh: -5%; FBPA Giardia inh: 3%; Cycloheximide cs: 43*

Results for CCOC(=O)Cc1ccc(NC(=O)N2CCc3c(sc4c3CCCC4)C2c2ccc(F)cc2)cc1 (stereo unspecified) ?
TbPYK inhibitor: -4%

How did CCOC(=O)c1sc(=NC(=O)c2ccc(Cl)s2)n(C)c1C do in these assays?
Shiga inhibitor: 59*; TbPYK inhibitor: -3%; LmPK inhibitor: -9%; RE007 growth inh: -4%; FBPA Giardia inh: 5%; Cycloheximide cs: 31*

Source: PubChem (National Center for Advancing Translational Sciences (NCATS))
